Laboratory results published in PubChem BioAssay (NCATS).
Unmarked numbers belong to inactive results. Results filed as inconclusive are left out. The source made the active and inactive calls. Unless noted, the call rests on the fitted dose curve; in most records, active means well fitted curve in the direction sought with a large enough effect; inconclusive means small, poorly fitted or top-dose-only effect, or another doubt; inactive means no such curve, though single readings can be large; an effect the other way counts as inactive or inconclusive.

How the values were obtained:
[1] = molecular target: Lysosomal acid glucosylceramidase (Homo sapiens) (UniProt P04062); test: Glucocerebrosidase-p2 (AID 348; in the data active means potency below about 10 µM; further: potency means the concentration at half of the fitted maximal effect); details: purified GBA, blue fluorogenic substrate, 40 min
Lysosomal acid glucosylceramidase (Homo sapiens), sequence (P04062 whole entry, looked up): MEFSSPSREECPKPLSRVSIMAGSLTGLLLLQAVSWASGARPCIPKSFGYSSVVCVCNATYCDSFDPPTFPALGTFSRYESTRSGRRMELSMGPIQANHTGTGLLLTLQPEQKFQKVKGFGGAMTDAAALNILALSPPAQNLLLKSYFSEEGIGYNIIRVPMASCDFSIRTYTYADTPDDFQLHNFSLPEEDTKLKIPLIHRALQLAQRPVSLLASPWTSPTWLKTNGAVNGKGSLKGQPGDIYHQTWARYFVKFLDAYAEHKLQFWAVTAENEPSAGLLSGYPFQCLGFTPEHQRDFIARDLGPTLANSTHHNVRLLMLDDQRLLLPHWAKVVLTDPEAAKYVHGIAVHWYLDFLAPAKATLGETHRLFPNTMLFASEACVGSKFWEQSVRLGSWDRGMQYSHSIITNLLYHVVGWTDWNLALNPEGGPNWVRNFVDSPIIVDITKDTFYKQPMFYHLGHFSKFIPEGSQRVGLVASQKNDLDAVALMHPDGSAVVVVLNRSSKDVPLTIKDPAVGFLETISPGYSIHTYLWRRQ
Procedure, shortened: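 Compounds titrated from 0.6 nM upwards against 0.2 nM enzyme in pH 5.9 citric acid/KH2PO4, taurocholate, tween-20; blue fluorogenic substrate 80 uM, 40 min room temperature, stopped and read Ex 365/Em 440 for AC50.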

[2] = molecular target: Cytochrome P450 1A2 (Homo sapiens) (UniProt P05177); test: p450-cyp1a2 (AID 410; calls by dose curve; further: potency means the concentration at half of the fitted maximal effect); details: recombinant CYP1A2, luciferin-ME demethylation, luminescence; series mostly up to 57 µM
Cytochrome P450 1A2 (Homo sapiens), sequence (P05177 whole entry, looked up): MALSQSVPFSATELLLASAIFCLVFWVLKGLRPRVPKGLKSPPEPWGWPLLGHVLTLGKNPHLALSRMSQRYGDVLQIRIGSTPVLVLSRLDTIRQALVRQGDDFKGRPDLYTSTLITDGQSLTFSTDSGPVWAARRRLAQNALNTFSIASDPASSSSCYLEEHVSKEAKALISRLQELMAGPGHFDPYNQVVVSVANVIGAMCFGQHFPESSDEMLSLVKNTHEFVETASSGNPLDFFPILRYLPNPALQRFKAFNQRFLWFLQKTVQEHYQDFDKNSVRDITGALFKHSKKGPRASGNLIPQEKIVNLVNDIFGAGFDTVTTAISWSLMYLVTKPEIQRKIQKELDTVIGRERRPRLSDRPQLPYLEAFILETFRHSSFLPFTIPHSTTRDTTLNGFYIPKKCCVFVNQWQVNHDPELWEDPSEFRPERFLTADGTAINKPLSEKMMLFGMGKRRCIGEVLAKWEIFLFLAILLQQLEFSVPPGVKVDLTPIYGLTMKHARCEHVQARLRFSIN
Procedure, shortened: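 Luminescent readout of luciferin formed from Luciferin-ME by human CYP1A2; data normalized against complete inhibition by 57 uM furafylline. Enzyme 20nM, substrate 100uM at Km, 100mM KPO4 buffer, 60 min reaction at room temperature.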

[3] = NFAT Signaling Pathway (AID 444; active means well fitted curve in either direction with a large enough effect, not every such curve was filed as active;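 further: carbachol stimulus at about its EC50 of 1 µM final; on the % scale 0 is the no-effect control and ±100 the full control effect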); details: Jurkat NFAT-bla M1, carbachol, beta-lactamase ratio, 5 h; at 7.69 µM (top of the series) unless noted
Procedure, shortened: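 Jurkat cells carrying an NFAT-driven β-lactamase reporter and co-transfected muscarinic M1 receptor were treated with compound plus carbachol (1 uM final, an EC50 level) for 5 h at 37 °C. CCF4 loading followed for 1 h at RT; 460/530 nm ratio gave %activity.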

[4] = Stat Signaling Pathway (AID 446; active means well fitted curve in either direction with a large enough effect, not every such curve was filed as active;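 further: ME-180 cervical cancer cells given 40 pM IL-6 alongside compound; SIE-controlled beta-lactamase reporter measured as 460/530 nm FRET emission ratio; on the % scale 0 is the no-effect control and ±100 the full control effect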); details: ME-180 SIE beta-lactamase reporter, IL-6 stimulated, 5 h; series mostly up to 7.69 µM
Procedure, shortened: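 IL-6/STAT signaling read in ME-180 cells via an SIE beta-lactamase reporter. Stimulus was 40 pM IL-6 (its AC50) for 5 hrs, so both activation and inhibition register.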

[5] = molecular target: Glucocorticoid receptor (Homo sapiens) (UniProt P04150); test: GR-GFP Redistribution (AID 450;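 active means compounds whose dose series gives a full or clear partial fitted curve of increased nuclear translocation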; further: potency means the concentration at half of the fitted maximal effect); details: U2OS GR-GFP nuclear translocation, laser cytometry, 2 h
Glucocorticoid receptor (Homo sapiens), sequence (P04150 whole entry, looked up, the tested form may be a part): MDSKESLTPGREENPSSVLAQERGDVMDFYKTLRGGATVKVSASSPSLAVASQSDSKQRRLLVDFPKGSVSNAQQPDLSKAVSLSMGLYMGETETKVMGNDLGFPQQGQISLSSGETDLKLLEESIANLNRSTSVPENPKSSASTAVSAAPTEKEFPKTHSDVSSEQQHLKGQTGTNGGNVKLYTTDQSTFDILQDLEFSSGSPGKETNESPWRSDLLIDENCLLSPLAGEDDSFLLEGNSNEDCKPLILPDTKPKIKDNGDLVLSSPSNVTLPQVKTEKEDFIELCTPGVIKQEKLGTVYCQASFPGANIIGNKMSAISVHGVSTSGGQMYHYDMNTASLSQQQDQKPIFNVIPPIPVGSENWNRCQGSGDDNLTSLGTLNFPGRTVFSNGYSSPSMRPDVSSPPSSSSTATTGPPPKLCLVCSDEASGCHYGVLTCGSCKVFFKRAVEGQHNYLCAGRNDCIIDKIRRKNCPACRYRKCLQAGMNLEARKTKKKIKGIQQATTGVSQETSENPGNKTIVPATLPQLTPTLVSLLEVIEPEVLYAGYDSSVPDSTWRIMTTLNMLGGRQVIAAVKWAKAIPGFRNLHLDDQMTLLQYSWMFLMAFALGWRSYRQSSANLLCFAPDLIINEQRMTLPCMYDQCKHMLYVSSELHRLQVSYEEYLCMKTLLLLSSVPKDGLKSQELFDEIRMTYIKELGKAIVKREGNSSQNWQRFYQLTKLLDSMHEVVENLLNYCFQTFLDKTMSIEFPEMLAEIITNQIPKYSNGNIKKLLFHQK

[6] = molecular target: Glucocorticoid receptor (Homo sapiens) (UniProt P04150); test: GR-EFC Redistribution (AID 451; calls by dose curve; further: potency means the concentration at half of the fitted maximal effect); details: CHO-K1 GR-EFC translocation, beta-gal luminescence, 2 h
Procedure, shortened: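 CHO-K1 cells stably expressing nuclear-localized β-gal enzyme acceptor and GR fused C-terminally to the enzyme donor fragment; ligand-driven nuclear translocation restores β-gal by complementation. Compounds titrated up to 46 uM final, 2 h at 37 °C; luminescence read.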

[7] = molecular target: Dual specificity protein kinase CLK4 (Homo sapiens) (UniProt Q9HAZ1); test: qHTS Assay for Inhibitors of CDC-like Kinase 4 (Kinase-Glo Assay) (AID 1770); details: recombinant Clk4, Kinase-Glo ATP depletion luminescence; series mostly up to 66.7 µM; further: nearly all actives have a fitted effect of over 65% in size; further: potency means the concentration at half of the fitted maximal effect
Dual specificity protein kinase CLK4 (Homo sapiens), sequence (Q9HAZ1 whole entry, looked up): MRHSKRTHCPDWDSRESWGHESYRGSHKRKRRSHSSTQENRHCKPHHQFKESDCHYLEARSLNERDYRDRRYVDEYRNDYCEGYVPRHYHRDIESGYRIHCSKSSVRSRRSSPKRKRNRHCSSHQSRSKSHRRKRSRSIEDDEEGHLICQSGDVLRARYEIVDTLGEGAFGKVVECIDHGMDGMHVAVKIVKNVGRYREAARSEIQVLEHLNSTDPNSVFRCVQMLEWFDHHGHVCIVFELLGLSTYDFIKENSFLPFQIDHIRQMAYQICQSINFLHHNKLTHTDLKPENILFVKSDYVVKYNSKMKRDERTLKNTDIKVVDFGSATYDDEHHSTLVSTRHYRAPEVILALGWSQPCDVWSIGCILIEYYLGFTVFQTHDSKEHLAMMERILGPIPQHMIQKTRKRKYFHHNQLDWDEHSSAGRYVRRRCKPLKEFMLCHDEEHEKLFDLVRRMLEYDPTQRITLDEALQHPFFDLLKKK
Procedure, shortened: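 Readout: Kinase-Glo luminescence from ATP left after a 4.5 h room-temperature reaction of 25 nM Clk4 with 100 uM RS peptide and 1 uM ATP (final). Buffer: 25 mM Tris pH 7.5, 10 mM MgCl2.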

[8] = molecular target: Dual specificity protein kinase CLK4 (Homo sapiens) (UniProt Q9HAZ1); test: qHTS Assay for Inhibitors of CDC-like Kinase 4 (ADP-FP Assay) (AID 1795); details: Transcreener ADP fluorescence polarization; series mostly up to 50 µM; further: nearly all actives have a fitted effect of over 60% in size; further: potency means the concentration at half of the fitted maximal effect
Procedure, shortened: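 FP readout: Orange Transcreener ADP2 tracer (4 nM) plus ADP antibody, read after 30 min at room temperature. Kinase step: 6.25 nM Clk4, 100 uM RS peptide, 1 uM ATP, pH 7.5, 1 h.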

[9] = molecular target: Mitogen-activated protein kinase 10 (Mus musculus) (UniProt Q61831); test: JNK3 AlphaScreen Assay (AID 530; active means well fitted curve in either direction with a large enough effect, not every such curve was filed as active;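 further: kinase came from lysate of stimulated human HepG2 cells; signal reports phosphorylation of biotinylated GST-cJun 1-79 at Ser73 with 10 µM ATP; on the % scale 0 is the no-effect control and ±100 the full control effect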); details: JNK3 lysate, c-Jun phosphorylation; series mostly up to 57.1 µM
Procedure, shortened: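 Inhibitors reduce antibody binding to phosphorylated biotin-cJun, lowering AlphaScreen luminescence. Lysates from HepG2 cells pre-activated by IL-1beta plus TNF-alpha supplied JNK3; compounds were titrated.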

[10] = molecular target: 3',5'-cyclic-AMP phosphodiesterase 4B (Homo sapiens) (UniProt Q07343); test: qHTS Assay for Inhibitors of PDE-IV (AID 607; active means well fitted activation curve with a large enough effect in the main read-out, with a control signal flat, not every such curve was filed as active; further: % of control where 0% means no effect); details: HEK293 ACTOne CNG channel cells, membrane potential fluorescence; series mostly up to 22.9 µM
3',5'-cyclic-AMP phosphodiesterase 4B (Homo sapiens), sequence (Q07343 whole entry, looked up): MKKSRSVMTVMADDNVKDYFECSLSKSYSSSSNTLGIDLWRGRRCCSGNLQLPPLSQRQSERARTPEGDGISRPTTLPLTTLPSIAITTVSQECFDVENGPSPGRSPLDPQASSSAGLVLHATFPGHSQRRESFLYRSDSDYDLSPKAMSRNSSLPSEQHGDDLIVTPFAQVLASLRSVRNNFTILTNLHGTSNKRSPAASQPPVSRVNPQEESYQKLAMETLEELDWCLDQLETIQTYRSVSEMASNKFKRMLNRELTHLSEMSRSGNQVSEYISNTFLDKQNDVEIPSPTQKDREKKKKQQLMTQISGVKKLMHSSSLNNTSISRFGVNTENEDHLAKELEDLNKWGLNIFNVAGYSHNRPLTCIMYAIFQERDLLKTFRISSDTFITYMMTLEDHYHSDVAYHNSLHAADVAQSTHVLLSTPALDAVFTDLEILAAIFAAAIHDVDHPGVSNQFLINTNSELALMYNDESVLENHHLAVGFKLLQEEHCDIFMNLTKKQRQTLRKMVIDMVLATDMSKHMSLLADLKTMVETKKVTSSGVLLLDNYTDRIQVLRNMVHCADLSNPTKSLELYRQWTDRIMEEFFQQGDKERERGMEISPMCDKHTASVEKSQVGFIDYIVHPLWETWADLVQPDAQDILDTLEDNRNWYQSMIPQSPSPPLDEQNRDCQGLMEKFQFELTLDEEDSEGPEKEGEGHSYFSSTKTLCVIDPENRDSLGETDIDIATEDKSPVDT
Procedure, shortened: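 Live HEK293 cells with a modified cyclic nucleotide-gated (CNG) channel report intracellular cAMP via membrane-potential dye fluorescence (ex 535/em 590 nm). Endogenous PDE-IV was targeted. Compounds were tested at up to 22.9 uM final; RO 20-1724 100 uM served as control.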

[11] = molecular target: Ubiquitin carboxyl-terminal hydrolase 1 (Homo sapiens) (UniProt O94782); test: Inhibitors of USP1/UAF1: Pilot qHTS (AID 504865); details: purified USP1/UAF1, Ub-rhodamine cleavage fluorescence; series mostly up to 54.9 µM;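 further: rhodamine fluorescence freed from ubiquitin-rhodamine substrate followed over time; top concentration of the series differs between compounds; on the % scale 0 is the no-effect control and ±100 the full control effect; nearly all actives have a fitted effect of over 35% in size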
Ubiquitin carboxyl-terminal hydrolase 1 (Homo sapiens), sequence (O94782 whole entry, looked up): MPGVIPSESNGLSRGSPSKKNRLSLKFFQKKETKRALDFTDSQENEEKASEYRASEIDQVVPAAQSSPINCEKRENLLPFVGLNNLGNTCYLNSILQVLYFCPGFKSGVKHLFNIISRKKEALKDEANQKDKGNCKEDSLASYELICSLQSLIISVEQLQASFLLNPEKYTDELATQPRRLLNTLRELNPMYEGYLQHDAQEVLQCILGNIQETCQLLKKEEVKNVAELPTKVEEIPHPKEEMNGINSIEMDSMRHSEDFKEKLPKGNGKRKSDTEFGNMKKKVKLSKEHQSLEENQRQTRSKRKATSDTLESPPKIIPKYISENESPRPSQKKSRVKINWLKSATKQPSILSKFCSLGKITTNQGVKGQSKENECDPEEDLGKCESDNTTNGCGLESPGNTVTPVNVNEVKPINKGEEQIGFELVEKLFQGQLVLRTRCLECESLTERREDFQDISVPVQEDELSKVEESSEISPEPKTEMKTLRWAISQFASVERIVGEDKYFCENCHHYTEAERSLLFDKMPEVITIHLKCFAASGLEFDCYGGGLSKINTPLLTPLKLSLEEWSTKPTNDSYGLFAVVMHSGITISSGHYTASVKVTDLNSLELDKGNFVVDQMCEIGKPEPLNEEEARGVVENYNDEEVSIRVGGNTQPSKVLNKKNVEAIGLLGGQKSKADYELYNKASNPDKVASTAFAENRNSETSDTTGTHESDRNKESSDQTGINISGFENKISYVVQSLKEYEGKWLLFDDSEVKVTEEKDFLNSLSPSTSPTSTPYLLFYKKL
Procedure, shortened: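 1nM USP1/UAF1 + cpd, 15 min RT; start w/ Ub-Rho 150nM final; kinetic FL 480/540 nm, 6 reads q60 s. Buffer 50mM HEPES pH 7.8, 0.5mM EDTA, 1mM TCEP, 0.01% Tween-20, 0.1 mg/ml BSA.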

[12] = AP1 Signaling Pathway (AID 357; active means well fitted curve in either direction with a large enough effect, not every such curve was filed as active; further: on the % scale 0 is the no-effect control and ±100 the full control effect); details: ME-180 AP-1-bla reporter, EGF-induced, beta-lactamase ratio, 5 h; at 7.69 µM (top of the series) unless noted
Procedure, shortened: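 ME-180 cells with beta-lactamase reporter under AP-1 response element, stimulated with EC50 EGF; compounds tested in titration series, 5 h at 37 °C. CCF4 substrate added 2.5 h at room temperature; 460/530 nm emission ratio gave %activity and AC50.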

[13] = molecular target: Cytochrome P450 3A4 (Homo sapiens) (UniProt P08684); test: qHTS Assay for Inhibitors and Substrates of Cytochrome P450 3A4 (AID 884); details: recombinant CYP3A4, Luciferin-PPXE luminescence; series mostly up to 57.1 µM; further: potency means the concentration at half of the fitted maximal effect; nearly all actives have a fitted effect of over 50% in size
Cytochrome P450 3A4 (Homo sapiens), sequence (P08684 whole entry, looked up): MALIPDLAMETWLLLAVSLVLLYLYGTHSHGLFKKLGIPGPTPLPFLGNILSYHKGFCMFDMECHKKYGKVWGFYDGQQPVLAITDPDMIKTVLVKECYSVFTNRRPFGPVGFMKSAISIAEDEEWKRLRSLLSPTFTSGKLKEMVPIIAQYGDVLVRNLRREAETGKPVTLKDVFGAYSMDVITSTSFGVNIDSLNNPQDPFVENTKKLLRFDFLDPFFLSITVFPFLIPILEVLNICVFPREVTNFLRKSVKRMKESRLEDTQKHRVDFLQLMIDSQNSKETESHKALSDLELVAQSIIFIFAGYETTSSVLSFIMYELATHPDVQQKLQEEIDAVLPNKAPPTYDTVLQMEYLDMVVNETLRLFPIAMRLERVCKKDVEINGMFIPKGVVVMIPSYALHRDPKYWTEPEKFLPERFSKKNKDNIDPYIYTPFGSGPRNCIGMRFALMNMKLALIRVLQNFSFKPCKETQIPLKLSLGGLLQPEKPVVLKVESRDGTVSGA
Procedure, shortened: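 20 nM human CYP3A4 with 25 uM Luciferin-PPXE (at KM) in 200 mM KPO4, preincubated 10 min with compound; NADPH regeneration started a 60 min RT reaction. Luciferin detected by luminescence, normalized to 57 uM ketoconazole as full inhibition.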

[14] = molecular target: Cytochrome P450 3A4 (Homo sapiens) (UniProt P08684); test: qHTS Assay for Activators of Cytochrome P450 3A4 (AID 885); details: recombinant CYP3A4, Luciferin-PPXE luminescence, 60 min; series mostly up to 57.1 µM; further: nearly all actives have a fitted effect of over 65% in size
Procedure, shortened: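 Quantitative HTS format: compounds preincubated with 20nM human CYP3A4 and Luciferin-PPXE substrate at KM, reaction started by NADPH regeneration, stopped after 60 min, luciferase luminescence read 20 min later.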

[15] = molecular target: Cytochrome P450 2D6 (Homo sapiens) (UniProt P10635); test: qHTS Assay for Inhibitors and Substrates of Cytochrome P450 2D6 (AID 891); details: recombinant CYP2D6, luciferin-ME EGE luminescence; series mostly up to 57.1 µM; further: potency means the concentration at half of the fitted maximal effect; nearly all actives have a fitted effect of over 60% in size
Procedure, shortened: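 Human CYP2D6 (5 nM) with 30 uM Luciferin-ME EGE (at Km) in 100 mM KPO4, compound preincubated 10 min, then NADPH regeneration system for 60 min at room temperature. Luciferin read by luminescence; normalized to 1.43 uM quinidine.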

[16] = qHTS Assay for Identification of Small Molecule Agonists for Hypoxia Response Element Signaling Pathway (AID 914; active means well fitted activation curve with a large enough effect in the signal ratio, with a control signal flat, not every such curve was filed as active; the % refers to the signal ratio; further: % of control where 0% means no effect); details: ME-180 (cervical carcinoma) HRE-bla reporter, beta-lactamase ratio, CoCl2, 17 h; activation: stronger effect = higher value
Procedure, shortened: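 Read-out: CCF4 FRET ratio of 460nm to 530nm emission (excitation 405nm) after 2.5 hours at room temperature, taken from HRE-bla ME-180 cells that had been exposed to compound and EC50 CoCl2 for 17 hours.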

[17] = molecular target: Cytochrome P450 2C19 (Homo sapiens) (UniProt P33261); test: qHTS Assay for Inhibitors and Substrates of Cytochrome P450 2C19 (AID 899); details: recombinant CYP2C19, luciferin-H EGE luminescence; series mostly up to 57.1 µM; further: potency means the concentration at half of the fitted maximal effect; nearly all actives have a fitted effect of over 60% in size
Cytochrome P450 2C19 (Homo sapiens), sequence (P33261 whole entry, looked up): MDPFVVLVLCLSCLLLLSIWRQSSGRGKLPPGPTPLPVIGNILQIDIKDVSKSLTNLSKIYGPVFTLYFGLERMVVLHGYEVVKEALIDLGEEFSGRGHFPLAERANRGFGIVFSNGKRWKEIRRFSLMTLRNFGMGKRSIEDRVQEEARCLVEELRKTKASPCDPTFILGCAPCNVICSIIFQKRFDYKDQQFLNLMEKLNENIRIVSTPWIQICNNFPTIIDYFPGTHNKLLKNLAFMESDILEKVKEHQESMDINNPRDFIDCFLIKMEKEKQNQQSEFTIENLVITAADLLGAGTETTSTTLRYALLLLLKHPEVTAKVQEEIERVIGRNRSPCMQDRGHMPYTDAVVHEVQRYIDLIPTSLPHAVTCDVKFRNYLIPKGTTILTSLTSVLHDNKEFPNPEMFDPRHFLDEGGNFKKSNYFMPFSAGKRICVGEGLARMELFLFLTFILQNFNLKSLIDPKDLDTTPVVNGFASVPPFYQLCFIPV
Procedure, shortened: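 Human CYP2C19 (5nM) with Luciferin-H EGE at 10uM (its KM) in 50mM KPO4 was preincubated with compound for 10 min at 37C. NADPH regeneration started a 60 min 37C reaction. Luciferin was read by luminescence, normalized to 57uM ketoconazole.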

[18] = molecular target: Dual specificity protein kinase CLK4 (Homo sapiens) (UniProt Q9HAZ1); test: qHTS Assay for Inhibitors of CDC-like Kinase 4 (ADP-Glo Assay) (AID 1771); details: recombinant CLK4, ADP-Glo luminescence; series mostly up to 80 µM; further: potency means the concentration at half of the fitted maximal effect; nearly all actives have a fitted effect of over 70% in size
Procedure, shortened: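 Luminescence from ADP-Glo reports ADP produced by 25 nM Clk4 acting on 100 uM RS repeat peptide with 1 uM ATP over 1 hr at room temperature; residual ATP is depleted before ADP is converted to ATP for detection.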

Row | SMILES | Potency [1] [µM] | Potency [2] | activity change, negative = inhibition [3] | outcome [4] | Potency [5] [µM] | Potency [6] [µM] | Potency [7] | Potency [8] | Potency [9] | Potency [10] | Potency [11] | activity change, negative = inhibition [12] [%] | Potency [13] | outcome [14] | Potency [15] | activation [16] [%] | Potency [17] | Potency [18]
1 | CN(Cc1ccco1)c1nc(-c2cccnc2)nc2ccccc12 | > 11.4 | 0.316 µM (active) | -25.8% | inactive | > 46 | > 46 | 15.8 µM (active) | 12.6 µM (active) | – | – | – | – | – | – | – | – | – | –
2 | COc1ccc(Oc2ncc3nc(-c4ccccc4)c(=O)n(C[C@H]4CCCO4)c3n2)cc1 | > 11.4 | – | -3.65% | inactive | > 9.22 | > 46 | inactive | inactive | inactive | inactive | inactive | – | – | – | – | – | – | –
3 | COc1ccccc1CNc1ncncc1-c1ccc2c(c1)OCO2 | > 11.4 | 0.158 µM (active) | -11.1% | inactive | > 46 | > 46 | 2.24 µM (active) | – | inactive | – | inactive | -21.5 | 0.199 µM (active) | inactive | 2.51 µM (active) | – | – | –
4 | O=c1c(-c2ccccc2)nc2cnc(Oc3ccccc3)nc2n1C[C@H]1CCCO1 | > 11.4 | – | 4.49% | inactive | > 9.22 | > 46 | inactive | inactive | – | inactive | – | 180 | – | – | – | – | – | –
5 | COc1cccc(-c2nc(NCc3cccnc3)c3ccccc3n2)c1 | > 11.4 | 0.158 µM (active) | 27.1% | inactive | – | > 46 | 25.1 µM (active) | – | inactive | – | – | -1.11 | 2 µM (active) | inactive | – | -25.6 | – | –
6 | COc1ccccc1CNc1ccnc(-c2cccc(NS(C)(=O)=O)c2)n1 | > 11.4 | – | 2.18% | inactive | > 46 | > 46 | 28.2 µM (active) | – | – | inactive | – | -17.8 | – | – | – | – | – | –
7 | COc1ccccc1CNc1cc(-c2ccccc2CN(C)C)ncn1 | > 11.4 | – | – | – | – | > 46 | inactive | inactive | inactive | – | – | 4.71 | – | – | – | – | – | –
8 | Cc1noc(C)c1-c1nc(N2CCN(C)CC2)c2ccccc2n1 | > 11.4 | 0.316 µM (active) | -5.52% | inactive | > 46 | > 46 | 15.8 µM (active) | – | inactive | – | – | 28.9 | – | – | – | – | – | –
9 | CCNc1ncc2nc(CCc3ccccc3)c(=O)n(C3CC3)c2n1 | – | 3.16 µM (active) | 11.9% | inactive | > 9.22 | > 46 | inactive | inactive | inactive | – | inactive | -7.57 | – | inactive | 0.398 µM (active) | – | 6.31 µM (active) | –
10 | O=c1c(CCc2ccccc2)nc2cncnc2n1Cc1ccccc1 | > 11.4 | – | -4.57% | inactive | – | > 46 | inactive | inactive | inactive | – | inactive | – | – | – | – | – | – | –
11 | c1cncc(CNc2nc(-c3cccnc3)nc3ccccc23)c1 | > 11.4 | 0.316 µM (active) | -15.2% | inactive | > 46 | > 46 | 7.08 µM (active) | 11.2 µM (active) | – | – | inactive | -12.9 | – | – | – | – | – | –
12 | Cn1cc(-c2nc3cnc(N4CCNCC4)nc3n(CCc3ccccc3)c2=O)c2ccccc21 | > 11.4 | 15.8 µM (active) | 91.4% [activator] (active) | – | > 9.22 | – | inactive | inactive | – | inactive | – | – | – | inactive | – | – | 2 µM (active) | –
13 | COCCn1c(=O)c(CCc2ccccc2)nc2cncnc21 | > 11.4 | 10 µM (active) | 9.83% | inactive | > 9.22 | > 46 | inactive | inactive | inactive | inactive | inactive | -15.8 | 7.94 µM (active) | inactive | – | – | – | –
14 | Clc1ccccc1-c1ccc2ncnc(NCCN3CCOCC3)c2c1 | – | 5.01 µM (active) | 13.8% | inactive | > 46 | > 46 | 28.2 µM (active) | – | inactive | – | inactive | – | 5.01 µM (active) | inactive | – | – | – | 25.1 µM (active)
15 | CCNc1ncc2ncc(=O)n(Cc3cccc(OC)c3)c2n1 | > 11.4 | 3.98 µM (active) | 8.9% | inactive | – | > 46 | 3.16 µM (active) | 11.2 µM (active) | inactive | – | inactive | -7.38 | – | – | – | – | 2 µM (active) | –
16 | COc1ccc(-n2c(=O)c(-c3cccs3)nc3cnc(N4CCN(C)CC4)nc32)cc1 | > 11.4 | 2.51 µM (active) | 4.91% | inactive | > 9.22 | > 46 | inactive | inactive | – | inactive | inactive | 8.48 | – | inactive | – | – | – | –
